# Hit rate of the full screen: of about 310,000 compounds, about 14,000 (4.5%) showed an effect of 50% or more. Effects have a minus sign here. What follows is part of a selection rich in strong results, with near analogues and random picks from the rest.
# Target: human ether-à-go-go-related gene (hERG) potassium channel (human, UniProt Q12809)
# Assay: primary screen, population patch clamp on CHO cells stably expressing hERG; higher = less effect of the substance
# 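Also: peak tail current of the secondary pulse compared with the same well before compound.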
# Chain of human ether-à-go-go-related gene (hERG) potassium channel (Q12809 whole entry, looked up): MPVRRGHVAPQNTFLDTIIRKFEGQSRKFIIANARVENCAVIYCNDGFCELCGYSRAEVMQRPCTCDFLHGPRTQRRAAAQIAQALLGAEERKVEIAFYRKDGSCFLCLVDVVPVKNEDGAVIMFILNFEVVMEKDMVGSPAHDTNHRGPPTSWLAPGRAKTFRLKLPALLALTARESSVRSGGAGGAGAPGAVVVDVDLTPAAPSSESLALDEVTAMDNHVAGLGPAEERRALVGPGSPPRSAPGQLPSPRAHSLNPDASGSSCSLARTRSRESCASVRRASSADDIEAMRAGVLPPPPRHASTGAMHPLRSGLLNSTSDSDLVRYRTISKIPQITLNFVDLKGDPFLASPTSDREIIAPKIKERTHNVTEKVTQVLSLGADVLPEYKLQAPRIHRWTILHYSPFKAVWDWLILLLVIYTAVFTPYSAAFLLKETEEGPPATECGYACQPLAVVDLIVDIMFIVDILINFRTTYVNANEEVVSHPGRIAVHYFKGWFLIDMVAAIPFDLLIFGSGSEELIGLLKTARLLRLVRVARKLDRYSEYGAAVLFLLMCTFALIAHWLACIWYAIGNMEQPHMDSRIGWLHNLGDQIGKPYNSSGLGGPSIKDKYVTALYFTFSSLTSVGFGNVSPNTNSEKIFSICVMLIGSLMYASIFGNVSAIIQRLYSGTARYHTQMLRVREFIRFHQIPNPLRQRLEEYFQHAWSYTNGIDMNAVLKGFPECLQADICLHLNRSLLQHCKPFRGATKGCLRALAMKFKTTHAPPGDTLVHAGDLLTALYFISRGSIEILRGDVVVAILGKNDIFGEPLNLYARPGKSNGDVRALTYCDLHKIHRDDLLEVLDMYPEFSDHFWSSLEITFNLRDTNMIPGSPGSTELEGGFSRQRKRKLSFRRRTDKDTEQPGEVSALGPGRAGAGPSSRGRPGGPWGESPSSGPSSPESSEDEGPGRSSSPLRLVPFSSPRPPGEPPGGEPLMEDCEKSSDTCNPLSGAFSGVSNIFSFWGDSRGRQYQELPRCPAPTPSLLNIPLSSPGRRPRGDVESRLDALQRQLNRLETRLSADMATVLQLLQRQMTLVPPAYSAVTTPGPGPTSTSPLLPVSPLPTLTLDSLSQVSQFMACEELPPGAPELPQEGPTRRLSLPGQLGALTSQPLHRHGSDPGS
row,Compound,"hERG current change (%, negative = inhibition) at 10uM"
1,COc1ccc(C(CCNCc2ccc(N(C)C)cc2)c2ccccc2)cc1 (centres unmarked),-72.2%
2,O=C(NCC1CC1)c1onc(CSc2ccc(F)cc2)c1C(=O)NCC1CC1,-51.6%
3,CCOc1ccc(C2c3cc(OC)c(OC)cc3CC(=O)N2c2ccccc2)cc1 (centres unmarked),-26.5%
4,CCc1ccccc1NC(=S)N(CCc1ccncc1)C(C)C,-29.6%
5,OCCC1CN(Cc2nc3c(s2)CCCC3)CCN1Cc1ccsc1 (centres unmarked),-14.6%
6,COc1ccccc1C(=O)NC(=O)CSc1nc(C)cs1,12%
7,COC(=O)c1[nH]c2ccc(C)cc2c1NC(=O)C(C)N1CCN(C2CCCCC2)CC1 (centres unmarked),-77%
8,COc1ccc(F)cc1C(=O)C1CCCN(Cc2ccc(Sc3nncn3C)o2)C1 (centres unmarked),12.6%
9,CCCc1nc2oc3c(OCC)ncnc3c2c2c1COC(C)(C)C2,-13.2%
10,COC(=O)[C@@H]1CCCN1C(=O)CCc1nnc(C2CCCCC2)o1,6.94%
11,Cc1ccc(N2CC(C(=O)OCC(=O)c3ccc([N+](=O)[O-])cc3)CC2=O)cc1 (centres unmarked),-26.8%
12,Cc1cc(N2CCN(c3ccccc3)CC2)n2nnnc2n1,-3.56%
13,O=C(CSc1nnc(-c2ccc(Cl)cc2)n1Cc1ccco1)NCc1ccc2c(c1)OCO2,-75.3%
14,CC1(C)CC(C)(c2ccc(O)cc2O)N(c2cccc(Cl)c2)C(=S)N1 (centres unmarked),2.04%
15,COC(=O)Nc1nc(-c2ccc(F)cc2)c(C)s1,14.5%
16,CCC(C)n1c(=N)c(C#N)cc2c(=O)n3cccc(C)c3nc21 (centres unmarked),-66.9%
17,O=C(CSc1nnc(Cc2ccccc2)o1)N1CCOCC1,0.161%
18,CCc1ccc(CN(C)CCc2ccccn2)cc1,-62.6%
19,O=C(Nc1nc2ccc(SC(F)F)cc2s1)c1ccc(NS(=O)(=O)c2ccc(F)c(F)c2)cc1,-8.03%
20,CC(=O)N1CCCC(C(=O)c2ccc3c4c(cccc24)CC3)C1 (centres unmarked),-8.18%
21,N#CC(C#N)=Cc1c[nH]c(=O)c(C#N)c1Nc1ccccc1,16.1%

row,Compound,"hERG current change (%, negative = inhibition) at 10uM"
1,COc1cccc(-c2ccc(=O)n(CC(=O)Nc3ccc(C(=O)N4CCCC4)cc3)n2)c1,-15.4%
2,CN(Cc1ccc(Br)cc1)CC(O)COc1cccc(Br)c1 (centres unmarked),-28.5%
3,O=C(c1cnn2c(C(F)(F)F)cc(-c3cccs3)nc12)N1CCOCC1,-5.7%
4,O=C(NCC1CC1)c1onc(CSc2nc3ccccc3[nH]2)c1C(=O)NCC1CC1,-69.8%
5,O=C(OCc1nc2ccccc2[nH]1)C1CCCCC1,2.85%
6,COc1ccccc1CNC(=O)C1COc2ccccc2O1 (centres unmarked),-15.1%
7,CCN(CC)CCN(C(=O)c1ccc2c(c1)CCCC2)c1nc2c(C)cccc2s1.Cl,-30.2%
8,O=C(CSc1nnc(-c2ccncc2)n1-c1ccccc1)NC1CC1,4.69%
9,CN1CCN(c2cn[nH]c(=O)c2Cl)CC1,15.4%
10,COc1ccc2cc(S(=O)(=O)Nc3ccccn3)ccc2c1,9.87%
11,CCN(CC)CCNC(=O)c1ccc2c(c1)NC(=O)c1ccccc1S2,-31.9%
12,Cc1c(Cl)cccc1NC(=O)CSc1sc2c(O)cc(=O)[nH]c2c1C#N,-2.45%
13,COc1cc(C(=O)NC(=S)Nc2nccs2)cc(OC)c1OC,17.7%
14,Cc1cccc(CNc2ncc(-c3cccc([N+](=O)[O-])c3)n2C)c1.O=C(O)C(=O)O,-71.1%
15,Cc1ccc(-c2csc(NC(=O)C3=NN(c4ccccc4)C(=O)CC3)n2)cc1,3.35%
16,O=C(N/N=C/c1ccccn1)c1ccccc1,2.75%
17,OC(c1ccc2c(c1)OCO2)c1nccc2ccccc12 (centres unmarked),-1.04%
18,Cc1ccc(OCc2cc(C(=O)NC(C)Cc3cccnc3)no2)cc1C (centres unmarked),-91%
19,COc1ccccc1OCC(=O)NNC(=O)C1CCN(c2ncnc3sc(C)c(C)c23)CC1,10.5%
20,Cc1ccc(C2=CC(=O)C[C@H](c3ccc(Cl)cc3)C2)cc1,8.09%
